The results in this text go back to PubChem BioAssay.

Unmarked numbers belong to inactive results. How the calls were made is not given here.

The target in the assay is Pantothenate synthetase (Mycobacterium tuberculosis (strain ATCC 25618 / H37Rv)) (UniProt P9WIL5). Briefly: Recombinant Mtb pantothenate synthetase (PanC) inhibitors, coupled enzyme, confirmatory (AID 375).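 Further: 0% = full reaction with vehicle and 100% = no enzyme background.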 To be noted: coupled enzyme assay; at 10 µM, stronger effect = higher value.
Pantothenate synthetase (Mycobacterium tuberculosis (strain ATCC 25618 / H37Rv)), sequence (P9WIL5 whole entry, looked up): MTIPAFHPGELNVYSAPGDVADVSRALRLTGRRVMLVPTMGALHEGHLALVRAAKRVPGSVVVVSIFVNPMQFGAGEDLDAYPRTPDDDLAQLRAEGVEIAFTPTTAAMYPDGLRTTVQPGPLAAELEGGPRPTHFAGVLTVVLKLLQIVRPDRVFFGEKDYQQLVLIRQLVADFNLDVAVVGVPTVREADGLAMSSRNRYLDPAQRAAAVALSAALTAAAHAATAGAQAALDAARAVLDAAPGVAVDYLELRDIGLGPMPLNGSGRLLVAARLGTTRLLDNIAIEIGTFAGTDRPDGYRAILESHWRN
Turning to `O=c1[nH]cnc2c1nc(SCc1ccccc1)n2C1OC(CO)C(O)C1O` (stereo not given), the inhibition (commonly the change of the read-out against control, counted positive when it falls) is 0%.
`CC1CCCCC1NC(=O)C1CCN(C(=O)NC2CCCCC2)CC1` (stereo not given): the inhibition is 0%.
For `CNC(=O)CSc1nnc(-c2ccc(S(=O)(=O)N3CCCC3)cc2)n1-c1cccc(C)c1C`, the inhibition is 0%.
Turning to `O=C(C1CCCN(S(=O)(=O)c2cccnc2)C1)N1CCn2c1nc1ccccc12` (stereo not given), the inhibition was 0%.
In the case of `O=S(=O)(c1cccc2nsnc12)N1CCN(c2ncccn2)CC1` it was 0%.
In the case of `CC(C)(C)C(=O)/C=C(\N)c1ccccn1` it was 2%; in that of `C=CCOc1nc(N(C)C)nc(N(C)C)n1`, 7%.
Turning to `c1ccc(Cn2nnnc2CN2CCN(c3ncccn3)CC2)cc1`, the inhibition is 1%.
In the case of `Oc1c(Cl)cc(Cl)cc1CNc1ccc(Br)cn1` it was 4%; in that of `COc1ccccc1-c1cn[nH]c(=S)n1`, 11%.
For `COC(=O)C1CCN(C(=O)CN2C(=O)NC(CCc3ccccc3)C2=O)CC1` (stereo not given), the inhibition is 0%.
In the case of `O=C(NCc1cccnc1)c1cccc(C(F)(F)F)c1` it was 1%; in that of `CCOCCCNC(=O)CC1Oc2ccc(C)cc2NC1=O` (stereo not given), 0%; in that of `CC1CC(C)CN(Cc2nc3c(c(=O)n(C)c(=O)n3C)n2Cc2ccccc2Cl)C1` (stereo not given), 0%.
In the case of `CCOc1ccc(NC(=O)CSc2nnc(COc3c(C)cccc3C)o2)cc1` it was 1%; in that of `O=C(c1cc(C2CC2)on1)N1CCN(C(c2ccccc2)c2ccccc2)CC1`, 0%; in that of `CCOCC(=O)Nc1ccc(S(=O)(=O)N2CCOCC2)cc1`, 0%.
With `O=C(NC1CCCCC1NC(=O)c1ccco1)c1ccco1` (stereo not given), the inhibition was 0%.
Regarding `CC1CN(C(=O)c2cc3cc(Cl)cc(Cl)c3oc2=O)CC(C)O1` (stereo not given), the inhibition is 0%.
For the molecule `C=CCNC(=O)CNS(=O)(=O)c1ccc(F)cc1`, the inhibition is 2%.
`Cc1nc2ccc(N3C(=O)CCC3=O)cc2[nH]1`: the inhibition is 5%.
In the case of `Cc1ccc(-c2cc(C(F)F)nc(NCc3cccnc3)n2)cc1` it was 0%; in that of `Cc1cc(=O)oc2cc(OCC(=O)OCc3nnc(-c4ccccc4)o3)ccc12`, 1%; in that of `O=C(Nc1ccc(Cl)c(Cl)c1)Nc1cc(C(=O)N2CCOCC2)ccc1N1CCCCC1`, 4%.
In the case of `COc1ccc(CN(C(=O)c2ccccc2OC)C2CCS(=O)(=O)C2)cc1` (stereo not given) it was 0%; in that of `O=C(NCc1ccccc1)N[C@@H](Cc1ccccc1)C(=O)O`, 1%.
With `C=CCC(Nc1ccco1)c1ccccc1` (stereo not given), the inhibition was 1%.
In the case of `Cc1nc2ccccn2c1/C(O)=C1\C(=O)C(=O)N(CCCN(C)C)C1c1ccc(F)cc1` (stereo not given) it was 4%; in that of `C=CCc1cc(C(=O)N2CCCCC2)ccc1O`, 0%; in that of `COc1cccc(C2C(C(=O)c3cc4ccccc4o3)=C(O)C(=O)N2CCN(C)C)c1OC` (stereo not given), 1%.
Regarding `CCOC(=O)C(CC)Sc1nc2c(c(=O)[nH]c(=O)n2C)n1C/C=C(/C)Cl` (stereo not given), the inhibition was 8%.
In the case of `COC(=O)CCC(=O)CN` it was 0%; in that of `CCOC(=O)c1c(C)oc2c1c(C=NCc1ccccn1)c(O)c1ccccc12`, 3%; in that of `C=CCC1(O)C(=O)Nc2ccccc21` (stereo not given), 0%.
In the case of `N#Cc1nc(-c2ccccc2Cl)oc1N1CCOCC1`, the inhibition was 0%.
Consider `COc1cccc(C2=NOC(C(=O)Nc3cc(C)nn3-c3ccccc3)C2)c1OC` (stereo not given), for which the inhibition was 0%.
On to `O=C(CCN1C(=O)C2C3C=CC(C3)C2C1=O)Nc1c(F)cc(F)cc1Br` (stereo not given), for which the inhibition is 0%.
In the case of `COc1cc(NC2=CC(=O)CC(C)(C)C2)cc(OC)c1` it was 0%; in that of `COc1cccc(-c2csc(N3CCN(CC(=O)Nc4ccc5c(c4)OCO5)CC3)n2)c1`, 0%; in that of `O=C(CSc1oc(-c2ccco2)nc1S(=O)(=O)c1ccccc1)NCC1CCCO1` (stereo not given), 0%.
